Measured values from PubChem BioAssay (NCI).
About 83,000 compounds went through this panel and 20% of them were active in at least one assay; those are over-represented in the sample as a whole.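 Testing used 96-well plates and a 48-hour single-concentration exposure. Example: -40 means 40% of the starting cells died.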 Calls of active or inactive are those of the source. Rule for the calls: active = growth percent below 10; inactive = the rest.

Tests used:
Test in all cases: NCI-60 one-dose screen, 48 h (100 = growth as untreated, 0 = no growth, -100 = all killed)
Settings in all cases: 10 µM
NCI-H23 lung = test system: NCI-H23 lung
NCI-H226 lung = test system: NCI-H226 lung
NCI-H460 lung = test system: NCI-H460 lung
HOP-92 NSCLC = test system: HOP-92 NSCLC
NCI-H522 lung = test system: NCI-H522 lung
786-0 renal = test system: 786-0 renal
COLO 205 colon = test system: COLO 205 colon
DU-145 prostate = test system: DU-145 prostate
MDA-MB-231 breast = test system: MDA-MB-231 breast
RXF 393 renal = test system: RXF 393 renal
SF-268 CNS = test system: SF-268 CNS
SF-295 CNS = test system: SF-295 CNS
SF-539 CNS = test system: SF-539 CNS
UACC-257 melanoma = test system: UACC-257 melanoma
M14 melanoma = test system: M14 melanoma
A549/ATCC NSCLC = test system: A549/ATCC NSCLC
MALME-3M melanoma = test system: MALME-3M melanoma
K-562 leukemia = test system: K-562 leukemia

Measured: growth

CC(=O)COc1ccc(Cl)cc1Cl
inactive: NCI-H23 lung 106% | NCI-H226 lung 93% | NCI-H460 lung 110% | HOP-92 NSCLC 91% | NCI-H522 lung 107% | 786-0 renal 103% | COLO 205 colon 114% | DU-145 prostate 106% | MDA-MB-231 breast 105% | RXF 393 renal 107% | SF-268 CNS 109% | SF-295 CNS 103% | SF-539 CNS 114% | UACC-257 melanoma 112% | M14 melanoma 110%

CCCCCOC(=O)Nc1nc(=O)n(C2O[C@H](C)[C@@H](O)[C@H]2O)cc1F (stereo partly specified)
inactive: NCI-H23 lung 95.3% | NCI-H226 lung 97.7% | NCI-H460 lung 102% | HOP-92 NSCLC 92.4% | A549/ATCC NSCLC 98% | 786-0 renal 106% | COLO 205 colon 106% | DU-145 prostate 115% | MALME-3M melanoma 103% | MDA-MB-231 breast 90.9% | RXF 393 renal 98.1% | SF-268 CNS 95.4% | SF-295 CNS 98.1% | SF-539 CNS 101% | UACC-257 melanoma 96.2% | M14 melanoma 108%

O=C(CCCCCCC(=O)Nc1ccccc1)NO
active: NCI-H23 lung 3.33% | HOP-92 NSCLC -10.4% | A549/ATCC NSCLC 7.25% | COLO 205 colon -62.8% | DU-145 prostate 3.46% | MALME-3M melanoma 1.69% | RXF 393 renal -39.9% | SF-295 CNS -22.6% | UACC-257 melanoma -26%
inactive: NCI-H226 lung 48.9% | NCI-H460 lung 16.3% | 786-0 renal 23.2% | MDA-MB-231 breast 16.4% | SF-268 CNS 14.9% | SF-539 CNS 16.8% | M14 melanoma 23%

CC(C)c1ccc(C(C)C(=O)N(CC2=C(C(C)c3ccccn3)c3ccccc3C2)C(C)C)cc1 (stereo unspecified)
inactive: NCI-H23 lung 26.3% | NCI-H226 lung 57.1% | NCI-H460 lung 23.1% | HOP-92 NSCLC 20.3% | NCI-H522 lung 24.9% | A549/ATCC NSCLC 36% | 786-0 renal 40.9% | COLO 205 colon 35.7% | DU-145 prostate 57.6% | K-562 leukemia 24.5% | MDA-MB-231 breast 48.4% | RXF 393 renal 45.6% | SF-268 CNS 46% | SF-295 CNS 25.6% | SF-539 CNS 61.4% | UACC-257 melanoma 49.3% | M14 melanoma 48.1%

CCn1c(CSc2nc3ccccc3c(=O)n2CCc2ccccc2)n[nH]c1=S
active: NCI-H522 lung -5%
inactive: NCI-H23 lung 65.6% | NCI-H226 lung 78.1% | NCI-H460 lung 96.5% | HOP-92 NSCLC 85.9% | A549/ATCC NSCLC 84.6% | 786-0 renal 81.7% | COLO 205 colon 105% | DU-145 prostate 113% | K-562 leukemia 71.6% | MALME-3M melanoma 97.2% | MDA-MB-231 breast 82.8% | RXF 393 renal 85.2% | SF-268 CNS 98.4% | SF-539 CNS 99.8% | UACC-257 melanoma 88.5% | M14 melanoma 88.8%

CN1CCN(CCCn2c(=O)c3sc4ncccc4c3n3nnc(-c4ccccc4)c23)CC1
inactive: NCI-H23 lung 77.3% | NCI-H226 lung 108% | HOP-92 NSCLC 48.9% | A549/ATCC NSCLC 12% | DU-145 prostate 31.5%
active: NCI-H460 lung -77.1% | NCI-H522 lung -83.9% | 786-0 renal 5.36% | K-562 leukemia -32.5% | MDA-MB-231 breast -45.5% | RXF 393 renal -68.3% | SF-268 CNS -10.8% | SF-295 CNS -76.1% | SF-539 CNS -90.5% | UACC-257 melanoma -88.8% | M14 melanoma -82.7%

CNC(=O)c1c(I)c(NC(C)=O)c(I)c(C(=O)O)c1I
inactive: NCI-H23 lung 97.5% | NCI-H226 lung 98.8% | NCI-H460 lung 109% | HOP-92 NSCLC 92.7% | A549/ATCC NSCLC 105% | 786-0 renal 127% | COLO 205 colon 118% | DU-145 prostate 113% | MALME-3M melanoma 112% | MDA-MB-231 breast 95.5% | RXF 393 renal 115% | SF-268 CNS 108% | SF-295 CNS 119% | SF-539 CNS 109% | UACC-257 melanoma 114%

CCN1CC(CCN2CCOCC2)C(C(c2ccccc2)c2ccccc2)C1=O (stereo unspecified)
inactive: NCI-H23 lung 105% | NCI-H226 lung 97.3% | NCI-H460 lung 108% | HOP-92 NSCLC 98.9% | A549/ATCC NSCLC 101% | 786-0 renal 114% | COLO 205 colon 110% | DU-145 prostate 118% | MALME-3M melanoma 120% | MDA-MB-231 breast 87.6% | RXF 393 renal 107% | SF-268 CNS 112% | SF-295 CNS 89.9% | SF-539 CNS 111% | UACC-257 melanoma 105% | M14 melanoma 108%

Clc1ccc2c(c1)C(N1CCNCC1)=Nc1ccccc1O2
active: HOP-92 NSCLC 7.39% | COLO 205 colon -65.9% | MALME-3M melanoma 2.69% | UACC-257 melanoma -18.3%
inactive: NCI-H23 lung 64.4% | NCI-H226 lung 83.3% | NCI-H460 lung 68.1% | A549/ATCC NSCLC 65% | 786-0 renal 56.1% | DU-145 prostate 68.4% | MDA-MB-231 breast 19.4% | RXF 393 renal 27.2% | SF-268 CNS 52.9% | SF-295 CNS 58% | SF-539 CNS 73.4% | M14 melanoma 15.7%

CCNc1nc(C(F)(F)F)nc2c1sc(=S)n2-c1ccccc1
inactive: NCI-H23 lung 93.4% | NCI-H226 lung 88.5% | NCI-H460 lung 100% | NCI-H522 lung 70.4% | A549/ATCC NSCLC 74.4% | 786-0 renal 101% | COLO 205 colon 106% | DU-145 prostate 101% | K-562 leukemia 103% | MALME-3M melanoma 144% | MDA-MB-231 breast 85.1% | RXF 393 renal 100% | SF-268 CNS 105% | SF-295 CNS 94% | SF-539 CNS 101% | M14 melanoma 108%

O=S(=O)(NCCCNc1nccc(-c2cn(-c3ccccc3)nc2-c2ccc(Cl)c(O)c2)n1)c1ccccc1
inactive: NCI-H23 lung 78.5% | NCI-H226 lung 76.3% | NCI-H460 lung 46.3% | NCI-H522 lung 65.6% | A549/ATCC NSCLC 37.3% | 786-0 renal 68% | COLO 205 colon 69.4% | DU-145 prostate 81.4% | K-562 leukemia 65% | MALME-3M melanoma 125% | MDA-MB-231 breast 71.6% | RXF 393 renal 74.2% | SF-268 CNS 68.5% | SF-295 CNS 63.2% | SF-539 CNS 88.9% | M14 melanoma 60.7%

COc1ccc(/C=C2\CCCC3=C2NC(N)=NC3c2ccc(OC)cc2)cc1 (stereo unspecified)
inactive: NCI-H23 lung 94.1% | NCI-H226 lung 77.3% | NCI-H460 lung 99.2% | NCI-H522 lung 77.3% | A549/ATCC NSCLC 89.4% | 786-0 renal 106% | COLO 205 colon 112% | DU-145 prostate 109% | K-562 leukemia 107% | MALME-3M melanoma 99.6% | MDA-MB-231 breast 96.9% | RXF 393 renal 99.3% | SF-268 CNS 109% | SF-295 CNS 104% | SF-539 CNS 107% | UACC-257 melanoma 91.2% | M14 melanoma 106%

CCn1cc(CNc2ccc(C(=O)Nc3ccc4ccccc4c3)cc2)c(C)n1
inactive: NCI-H23 lung 52.9% | NCI-H226 lung 51% | NCI-H460 lung 62.9% | NCI-H522 lung 74.7% | A549/ATCC NSCLC 63.4% | 786-0 renal 75.3% | COLO 205 colon 69.2% | DU-145 prostate 61.2% | K-562 leukemia 59.5% | MALME-3M melanoma 62.5% | MDA-MB-231 breast 83.8% | RXF 393 renal 86% | SF-268 CNS 76.4% | SF-295 CNS 64.2% | SF-539 CNS 83.3% | M14 melanoma 45.1%

CC(C)(C)OC(=O)CN1CCc2c(sc3ncnc(N/N=C/c4cccc5ccccc45)c23)C1
active: K-562 leukemia 6.22%
inactive: NCI-H23 lung 40.6% | NCI-H226 lung 53.1% | NCI-H460 lung 20.9% | NCI-H522 lung 32.8% | A549/ATCC NSCLC 43.7% | 786-0 renal 44.1% | COLO 205 colon 18.4% | DU-145 prostate 66.4% | MALME-3M melanoma 72.2% | MDA-MB-231 breast 39.9% | RXF 393 renal 55.9% | SF-268 CNS 60.2% | SF-295 CNS 51.5% | SF-539 CNS 24.3% | UACC-257 melanoma 38.8% | M14 melanoma 42.7%

Cc1cc(C(C#N)c2ccc(Cl)cc2)c(Cl)cc1NC(=O)c1cc(I)cc(I)c1O (stereo unspecified)
active: HOP-92 NSCLC -12.1% | SF-295 CNS -20.9%
inactive: NCI-H23 lung 10.4% | NCI-H226 lung 45.4% | NCI-H460 lung 24.1% | A549/ATCC NSCLC 71.3% | 786-0 renal 20.8% | COLO 205 colon 53.5% | DU-145 prostate 72.7% | MALME-3M melanoma 58.1% | MDA-MB-231 breast 46.6% | RXF 393 renal 48.9% | SF-268 CNS 33.7% | SF-539 CNS 31.5% | UACC-257 melanoma 71.3% | M14 melanoma 32.3%

CO[C@H]1CC(O[C@@H]2/C(C)=C/C[C@@H]3C[C@@H](C[C@]4(C=C[C@H](C)[C@@H](C5CCCCC5)O4)O3)OC(=O)[C@@H]3C=C(C)[C@@H](O)[C@H]4OC/C(=C\C=C\[C@@H]2C)[C@]43O)O[C@@H](C)C1O[C@H]1C[C@H](OC)[C@@H](O)[C@H](C)O1 (stereo partly specified)
active: NCI-H23 lung -63.7% | NCI-H226 lung -85.8% | NCI-H460 lung -86.7% | HOP-92 NSCLC -82.9% | A549/ATCC NSCLC -79.7% | 786-0 renal -80.3% | COLO 205 colon -64.7% | DU-145 prostate -98.4% | MALME-3M melanoma -68.1% | MDA-MB-231 breast -81.1% | RXF 393 renal -95.5% | SF-268 CNS -81.5% | SF-295 CNS -84.6% | SF-539 CNS -72.3% | UACC-257 melanoma -84% | M14 melanoma -88%

COc1ccc(-c2nn(-c3cccc(Cl)c3)cc2-c2c(C#N)c(=O)n3[nH]c(-c4ccc(C)cc4)nc3c2C#N)cc1
inactive: NCI-H23 lung 75.3% | NCI-H226 lung 57.5% | NCI-H460 lung 39.3% | NCI-H522 lung 20.5% | A549/ATCC NSCLC 50.5% | COLO 205 colon 15.9% | DU-145 prostate 28.4% | MALME-3M melanoma 21.4% | RXF 393 renal 28.2% | SF-268 CNS 35.8% | SF-295 CNS 23.6% | SF-539 CNS 34.8% | UACC-257 melanoma 96.9%
active: 786-0 renal 3.78% | K-562 leukemia 4.62% | MDA-MB-231 breast -2.7% | M14 melanoma -10.9%

C#C[C@]1(O)CCC2C3CCc4cc(OC5CCCC5)ccc4C3CC[C@@]21C (stereo partly specified)
inactive: NCI-H23 lung 76.6% | NCI-H226 lung 91.6% | NCI-H460 lung 49.8% | HOP-92 NSCLC 99.6% | A549/ATCC NSCLC 65.9% | 786-0 renal 73.5% | COLO 205 colon 49.3% | DU-145 prostate 89% | MALME-3M melanoma 121% | MDA-MB-231 breast 50.6% | RXF 393 renal 97.7% | SF-268 CNS 71.3% | SF-295 CNS 77.2% | SF-539 CNS 101% | UACC-257 melanoma 92.6% | M14 melanoma 80.2%
